Only some compounds are listed: those with a hit (about 5.8% of all), similar ones and a draw of the others.
SW480 rereplic = A quantitative high throughput screen for small molecules that induce DNA re-replication in SW480 colon adenocarcinoma cells; SW480 DNA re-replication, Hoechst DNA content imaging, 48 h; Potency, µM (titrated, usually from 46.1 µM), inactives show at the highest dose re-replication activation, usual class: activators; actives 1.8% (n = 340,000); note: % of control where 0% means no effect; nearly all actives have a fitted effect of over 55% in size
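First, 250 cells per well were seeded. Next, compound or vehicle (23 nL) was pinned in, plates sat 48 hr at 37 C. Finally Hoechst was added for 40 min before fluorescence scanning.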
KB-V1 MDR tox = qHTS assay for MDR1-selective chemotherapeutics: Primary screen using the drug-selected MDR subline cells KB-V1; KB-V1 MDR cells viability, CellTiter-Glo, 72 h; Potency, µM (doses to about 46.1 µM), most hits filed as cytotoxic; actives 3.4% (n = 400,000); note: % is set by controls: 0 for no effect and ±100 for the full control effect; nearly all actives have a fitted effect of over 60% in size
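qHTS viability screen in drug-selected KB-V1 MDR cells: 72 h compound treatment at 37 degrees C, ATP luminescence end point.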
PINK1 modulator = A Quantitative High throughput Screen to Identify Chemical Modulators of PINK1 Expression. PINK1 immunofluorescence, high-content cytometry, 24 h. Potency, µM (highest dose often 76.6 µM), for the others: at the top dose activation (PINK1 increase), most hits filed as activators. actives 0.2% (n = 410,000); active = well fitted activation curve with a large enough effect; inconclusive = small, poorly fitted or top-dose-only effect; cell line not stated here; note: % of control where 0% means no effect; nearly all actives have a fitted effect of over 65% in size
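Stable cell line, 250 cells/well, 12 h attachment; compounds pinned at 5 concentrations, 24 h; CCCP control. Fixed with nuclear dye, primary antibodies 12 h at 10 degrees C, secondary plus cell stain; laser-scanning cytometer read.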
KB-3-1 tox = qHTS assay for MDR1-selective chemotherapeutics: Primary screen using the parental adenocarcinoma cell KB-3-1. actives 1.4% (n = 400,000). KB-3-1 viability, CellTiter-Glo ATP luminescence, 72 h. Potency, µM (top dose mostly 46.1 µM), hits mostly cytotoxic. AID 1347075, 2019; note: % is set by controls: 0 for no effect and ±100 for the full control effect; nearly all actives have a fitted effect of over 60% in size
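Cytotoxicity in the drug-sensitive parental line KB-3-1 was scored as loss of CellTiter-Glo luminescence following 72 h incubation with compound. Values come from curve fitting of normalized concentration-response data.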
MCF10A rerep = A quantitative high throughput screen for small molecules that induce DNA re-replication in MCF 10a normal breast cells | MCF 10A DNA re-replication, Hoechst nuclear intensity, 48 h | Potency, µM (top dose mostly 46.1 µM), inactives show at the highest dose activity, positive = re-replication, hits mostly activators | actives 2.9% (n = 350,000); note: % of control where 0% means no effect; nearly all actives have a fitted effect of over 50% in size
ALOX12 inh = Primary qHTS assay for inhibitors of human arachidonate 12S-lipoxygenase (ALOX12): Round 2; Polyunsaturated fatty acid lipoxygenase ALOX12 (Homo sapiens), P18054; Potency, µM (titrated, usually from 108 µM), inactives show at the highest dose activity change, negative = inhibition, actives largely listed as inhibitors; actives 1.1% (n = 580,000); purified 12hLO, xylenol orange hydroperoxide absorbance; note: % is set by controls: 0 for no effect and ±100 for the full control effect
Target sequence (P18054 whole entry, looked up): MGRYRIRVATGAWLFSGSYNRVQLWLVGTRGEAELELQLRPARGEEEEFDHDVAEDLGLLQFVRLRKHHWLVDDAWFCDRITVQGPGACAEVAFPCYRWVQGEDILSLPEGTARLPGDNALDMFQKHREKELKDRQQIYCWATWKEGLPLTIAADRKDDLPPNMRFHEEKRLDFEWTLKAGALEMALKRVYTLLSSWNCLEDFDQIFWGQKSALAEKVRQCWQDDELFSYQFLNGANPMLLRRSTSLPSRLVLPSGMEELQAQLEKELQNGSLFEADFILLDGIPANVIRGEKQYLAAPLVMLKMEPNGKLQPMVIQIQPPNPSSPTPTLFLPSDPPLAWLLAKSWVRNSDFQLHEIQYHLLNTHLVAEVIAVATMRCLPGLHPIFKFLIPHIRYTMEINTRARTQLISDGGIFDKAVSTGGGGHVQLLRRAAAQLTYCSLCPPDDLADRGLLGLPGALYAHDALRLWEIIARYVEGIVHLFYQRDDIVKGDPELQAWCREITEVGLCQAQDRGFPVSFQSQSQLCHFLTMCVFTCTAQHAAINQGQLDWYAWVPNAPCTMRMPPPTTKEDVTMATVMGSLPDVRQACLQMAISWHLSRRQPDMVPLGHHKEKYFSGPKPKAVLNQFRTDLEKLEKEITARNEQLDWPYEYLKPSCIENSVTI
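Hydroperoxide product was detected by ferrous iron/xylenol orange as the 573 to 405 nm absorbance ratio. Arachidonic acid at 40 uM (final) was turned over for 30 min at room temperature by 150 nM human 12hLO, pH 7.0 Hepes buffer, after 15 min compound preincubation.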
Numbers without * were called inactive; i = inactive; ? = inconclusive; nt = not tested or not shown; ! = not confirmed by another sample; [ ] = remark or other dose. Unless noted, calls come from the whole dose curve; as a rule, active = well fitted curve in the direction sought with a large enough effect; inconclusive = small, poorly fitted or top-dose-only effect, or another doubt; inactive = no such curve, though single readings can be large; an effect the other way counts as inactive or inconclusive. Potency is the fitted concentration of half-maximal effect.

SMILES	SW480 rereplic	KB-V1 MDR tox	PINK1 modulator	KB-3-1 tox	MCF10A rerep	ALOX12 inh
Cc1c(O)ccc2c3c(c(=O)oc12)CCCC3	-2%	16µM*	-1%	?	?	-11%
COc1ccc(C(C[N+](=O)[O-])c2c(C)cc3ccccn23)cc1 (centres undefined)	?	i	3%	i	21µM*	?
COc1ccc(C(=O)CC(Nc2ccc([N+](=O)[O-])cc2)c2ccc(Cl)cc2)cc1 (centres undefined)	?	6.5µM*	-5%[38.3 µM]	i	13%	21%
CCOc1c(Cl)cc(CNc2ccc(S(N)(=O)=O)cc2)cc1OC	8%	i	-1%	i	-2%	-19%
COc1ccc2cc(/C=N/NC(=O)c3ccc(CN(c4cccc(Cl)c4Cl)S(C)(=O)=O)cc3)c(Cl)nc2c1	-5%	?	1%	2.6µM*	?	19%
C=CCN(CC=C)Cc1cc(=O)oc2cc(OC)c(Cl)cc12	nt	i	3%	i	nt	?
CCC(=O)n1nc(-c2ccccc2)nc1SCC(=O)Nc1ccc(C)cc1	-19%	21µM*	0%	i	0%	?
CCOC(=O)Nc1ccc2c(c1)N(CCCN(C)C)c1ccccc1CC2	-8%	i	6%	i	2%	-21%
CCN(CC)c1ccc(/C=C/c2nccc3ccccc23)cc1	nt	i	0%	i	nt	nt
O=S(=O)(Nc1cccc(-c2cn3cccnc3n2)c1)c1ccc(-c2ccccc2)cc1	11%	i	1%	i	25%	0%
Cc1nc(SCC(=O)Nc2ccc(C)c(Cl)c2)cc(-c2ccccc2)n1	nt	nt	1%	nt	nt	0%
CCCCCc1c(-c2ccc(F)cc2)ncn1CCc1ccccc1OC	nt	12µM*	-1%	18µM*	nt	-39%
COc1cccc(C2CC(c3cccc(NS(C)(=O)=O)c3)=NN2C(=O)c2ccccc2)c1OC (centres undefined)	?	13µM*	1%	i	13%	-26%
Cc1cc(C)c(C#N)c(SCc2nnc(-c3ccccc3)o2)n1	8.2µM*	3.7µM*	7%	i	2.6µM*	-27%
C/C(=N\NC(=O)c1cc(-c2cccnc2)nc2ccccc12)c1ccccc1O	24%	6.5µM*	10%	i	?	0%
Cn1c(=O)n(CCc2ccccc2)c(=O)c2c1nc1n2CCCN1Cc1ccccc1	-5%	21µM*	1%	i	?	130%
CCOc1cc(/C=N/NC(=O)N/N=C/c2ccc(O)c(OCC)c2)ccc1O	?	i	2%	6.5µM*	?	83%
Nc1nc(CN2CCN(c3ccccc3F)CC2)nc(Nc2ccc3c(c2)OCCO3)n1	40%	9.2µM*	-8%[38.3 µM]	?	?	8%
COc1cc(OC)c2cc(C(=O)N/N=C/c3cccc(OC)c3O)[nH]c2c1	3.3µM*	?	4%	?	18%	-2%
O=C(NCCc1ccccn1)c1cccc(NS(=O)(=O)c2ccc3c(c2)OCCO3)c1	nt	nt	nt	nt	nt	-31%
CCCNC(=O)CN(C)C(=O)NC(c1ccc(C(C)C)cc1)C(C)C (centres undefined)	nt	nt	nt	nt	nt	67%
O=C1CCCN1CCCNC(=S)Nc1ccccc1	-5%[9.22 µM]	i	2%	i	-1%	28µM*
CSC1CCCCC1(O)CSc1nc(-c2ccc(C)cc2)cc(-c2ccccc2)c1C#N (centres undefined)	nt	nt	nt	nt	nt	-2%
CC(C)C(=O)N1Cc2ccccc2CC2(CCCN(Cc3ccc(O)cc3)C2)C1 (centres undefined)	nt	nt	nt	nt	nt	12%[6.33 µM]
COc1ccc(S(=O)(=O)Nc2ccc(Cl)cn2)c(C)c1C	-2%	23µM*	10%[38.3 µM]	i	-2%	?
SMILES	SW480 rereplic	KB-V1 MDR tox	PINK1 modulator	KB-3-1 tox	MCF10A rerep	ALOX12 inh
Cc1cccn2c(=O)c3cc(C(=O)NCCN4CCOCC4)c(=N)n(CCN4CCOCC4)c3nc12	26µM*	?	0%	i	12µM*	?
Cc1[nH]c2ccc(C(=O)N3CCN(c4ccccc4Cl)CC3)cc2c1C	?	i	-1%	i	?	-11%
CC(=O)Nc1ccccc1OCC(=O)c1cc(C)n(Cc2cccs2)c1C	1%	?	1%	4.6µM*	14%	-12%
Cc1ccc(OCc2nc(CCN(C)C(=O)c3ccccc3C(F)(F)F)no2)cc1C	nt	nt	nt	nt	nt	4%
O=C(N/N=C/c1ccc(Br)cc1)c1ccccc1-n1cccc1	13µM*	15µM*	5%[38.3 µM]	?	?	-18%
CC(C)CN(CC(C)C)c1ccc(/C=N/n2cnnc2)cc1[N+](=O)[O-]	-8%	21µM*	-6%	?	?	?
Cc1cc(NCCCCCCCNc2cc(C)nc3cc([N+](=O)[O-])ccc23)c2ccc([N+](=O)[O-])cc2n1	?	21µM*	-5%	?	3.7µM*	?
CC(C)C(=O)Nc1ccc2nn(-c3ccc(F)cc3)nc2c1	1%	i	5%	i	?	nt
Cc1cc(C(=O)CSc2ncnc3ccccc23)c(C)n1C1CC1	-7%	i	?	i	2%	16µM*!
COCc1c(C(=O)N2CCC(C(=O)Nc3ccc4c(c3)OCO4)CC2)oc2ccccc12	nt	nt	nt	nt	nt	-1%
COc1c(C(=O)Nc2ccc(CN3CCOCC3)cc2)cc2ccccc2c1Br	?	?	2%	i	?	-4%
Cc1ccc(C(=O)N(CN2CCCC2=O)c2ccc(F)cc2)cc1C	-13%	18µM*	-4%	i	3%	1%
COc1ccc(S(=O)(=O)N2CCSC2c2ccccc2)cc1 (centres undefined)	8%	23µM*	5%[38.3 µM]	?	?	0%
CN1CCCC1c1nc(C2CN(C(=O)CCc3nc4ccccc4s3)C2)no1 (centres undefined)	nt	nt	nt	nt	nt	15%
CS(=O)(=O)Nc1cccc(C2=NN(C(=O)CCC(=O)O)C(c3cccs3)C2)c1 (centres undefined)	-7%	i	-1%	i	18%	7%
Fc1ccccc1COc1cccc(/C=N/n2cnnc2)c1	-3%	13µM*	-2%[38.3 µM]	i	4%	0%
CCCCSc1ccc2nc(-c3ccc(C#N)cc3)cn2c1	-8%	i	0%	i	?	20%
Cc1nc(-c2ccccc2)nc2sc(C(=O)c3ccc(F)cc3)c(N)c12	16µM*	i	9%	i	10µM*	-18%
CC(=O)c1cn(CC(=O)NC2CCCCCC2)c2ccccc12	nt	nt	nt	nt	nt	15%
O=C(c1ccoc1)N1CCc2onc(C(c3ccccc3)c3ccccc3)c2C1	nt	nt	nt	nt	nt	-2%
Cc1ccc(CNC(C)CN2CCCCC2)cc1 (centres undefined)	nt	nt	nt	nt	nt	-29%
Cc1ccc2nc(-c3cc(NC(=O)c4cccc(Cl)c4)ccc3O)oc2c1	nt	nt	nt	nt	nt	27%
